According to PubChem BioAssay (NCI):
This is part of a sample that, as a whole, favours compounds with a hit. Of some 83,000 tested, about 20% had one in any assay.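 Interpretation: 100, growth as untreated; towards 0, rising growth inhibition; 0, no net growth; 0 to -100, cell death. Compounds scoring below 10 were considered active.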 Activity calls are given as the source filed them.

Each compound was assayed on MDA-MB-468 breast (assay: NCI-60 one-dose screen, 48 h (100 = growth as untreated, 0 = no growth, -100 = all killed)). Conditions: 10 µM unless noted.

SMILES	growth
CNC(=O)c1c(NC(=O)c2ccc(C(C)(C)C)cc2)sc2c1CCC(=O)C2	3.25% (active)
C=CCn1c(SCC(=O)Nc2ccc(/C(C)=N\O)cc2)nnc1-c1cc(-c2ccc(Cl)cc2)nc2ccccc12	42.7% (inactive)
CN(CCCCCl)P(=O)(OCc1ccc([N+](=O)[O-])o1)C(F)(F)C[C@H](NC(=O)CNC(=O)c1ccc(N=[N+]=[N-])cc1)C(=O)NCCc1ccc(O)cc1 (stereo partly drawn)	12.5% (inactive)
COc1ccc(C2=C/C(=C\c3ccccc3O)C(=O)N2Cc2ccccc2)cc1	53.7% (inactive)
O=C(c1ccccc1)C(c1ccccc1)N1CCOCC1 (stereo not drawn)	103% (inactive)
CCCCCCCCCCCCCCCCCC(=O)NCCNC(=O)CCCCCCCCCCCCCCCCC	102% (inactive)
CCN(CC)CCSc1c2ccc(Cl)cc2nc2ccc(OC)cc12	-17.5% (active)
Cc1ccc2oc3nc(C)c(C(=O)NCc4ccccc4)cc3c(=O)c2c1	96.7% (inactive)
